# Where “and” joins values, the source holds several entries; their conditions need not be identical. Equal values may be shown once. The whole screen tested about 5,500 compounds, of which about 2,000 (36%) were called active. Inconclusive results (about 18%) are left out. The list shows a part of the results. Values without a mark were called inactive. Rule as the data show it: active = normalized growth mostly below about 0.91 (no sharp cut-off); inconclusive = no clear call, values can overlap the other calls; inactive = mostly above about 0.92.
# Experiment: chemical genetic growth profiling, strain panel (AID 1159580);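 also: tested at 20 µM; growth read once vehicle control cultures reached saturation at 30 °C; 1 = growth at the plate median or of vehicle wells; lower values mean less growth of the strain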
# Details: S. cerevisiae deletion strains, growth OD
smiles,measurement,setting,value
COc1ccc([C@@H](C)C(=O)c2ccc(O)cc2O)cc1,normalized growth,"locus YAL021C, strain ccr4, active compounds read low",0.987
same,normalized growth,"locus YAL026C, strain drs2, active compounds read low",0.969
same,normalized growth,"locus YAL030W, strain snc1, active compounds read low",0.983
same,normalized growth,"locus YBL061C, strain skt5, active compounds read low",0.976
same,normalized growth,"locus YBR009C, strain hhf1, active compounds read low",0.962
same,normalized growth,"locus YBR021W, strain FUR4, active compounds read low",0.996
same,normalized growth,"locus YBR023C, strain chs3, active compounds read low",0.974
same,normalized growth,"locus YBR171W, strain sec66, active compounds read low",0.95
same,normalized growth,"locus YBR229C, strain ROT2, active compounds read low",0.982
same,normalized growth,"locus YBR231C, strain swc5, active compounds read low",0.983
same,normalized growth,"locus YBR279W, strain paf1, active compounds read low",0.978
same,normalized growth,"locus YCL011C, strain gbp2, active compounds read low",0.987
same,normalized growth,"locus YCL016C, strain dcc1, active compounds read low",0.985
same,normalized growth,"locus YCL029C, strain bik1, active compounds read low",0.96
same,normalized growth,"locus YCL061C, strain MRC1, active compounds read low",0.994
same,normalized growth,"locus YCL069W, strain vba3, active compounds read low",0.955
same,normalized growth,"locus YCR088W, strain abp1, active compounds read low",0.967
same,normalized growth,"locus YDL005C, strain med2, active compounds read low",0.969
same,normalized growth,"locus YDL035C, strain GPR1, active compounds read low",0.98
same,normalized growth,"locus YDL040C, strain nat1, active compounds read low",0.97
same,normalized growth,"locus YDL074C, strain BRE1, active compounds read low",0.927
same,normalized growth,"locus YDL101C, strain DUN1, active compounds read low",0.955
same,normalized growth,"locus YDL185W, strain tfp1, active compounds read low",0.959
same,normalized growth,"locus YDL192W, strain arf1, active compounds read low",0.931
same,normalized growth,"locus YDR001C, strain nth1, active compounds read low",0.979
same,normalized growth,"locus YDR069C, strain doa4, active compounds read low",0.965
same,normalized growth,"locus YDR101C, strain arx1, active compounds read low",0.961
same,normalized growth,"locus YDR137W, strain rgp1, active compounds read low",0.797 (active)
same,normalized growth,"locus YDR159W, strain sac3, active compounds read low",0.969
same,normalized growth,"locus YDR162C, strain NBP2, active compounds read low",0.937
same,normalized growth,"locus YDR195W, strain ref2",1.11
same,normalized growth,"locus YDR297W, strain sur2, active compounds read low",0.994
same,normalized growth,"locus YDR318W, strain mcm21, active compounds read low",0.93
same,normalized growth,"locus YDR334W, strain swr1, active compounds read low",0.957
same,normalized growth,"locus YDR335W, strain msn5, active compounds read low",0.968
same,normalized growth,"locus YDR388W, active compounds read low",0.969
same,normalized growth,"locus YDR392W, strain spt3, active compounds read low",0.749
same,normalized growth,"locus YDR502C, strain sam2, active compounds read low",0.931
same,normalized growth,"locus YEL003W, strain gim4, active compounds read low",0.962
same,normalized growth,"locus YEL037C, strain rad23, active compounds read low",0.966
same,normalized growth,"locus YEL061C, strain CIN8 (second series), active compounds read low",0.957
same,normalized growth,"locus YER015W, strain faa2, active compounds read low",0.986
same,normalized growth,"locus YER016W, strain bim1, active compounds read low",0.973
same,normalized growth,"locus YER110C, active compounds read low",0.969
same,normalized growth,"locus YER111C, strain swi4, active compounds read low",0.965
same,normalized growth,"locus YER155C, strain BEM2 (second series), active compounds read low",0.952
same,normalized growth,"locus YER155C, strain BEM2, active compounds read low",0.971
same,normalized growth,"locus YER167W, strain BCK2, active compounds read low",0.973
same,normalized growth,"locus YFR010W, strain ubp6, active compounds read low",0.979
same,normalized growth,"locus YGL078C, strain dbp3, active compounds read low",0.981
same,normalized growth,"locus YGL086W, strain mad1, active compounds read low",0.921 (active)
same,normalized growth,"locus YGL167C, strain pmr1, active compounds read low",0.96
same,normalized growth,"locus YGL173C, strain kem1, active compounds read low",0.959
same,normalized growth,"locus YGL227W, strain vid30, active compounds read low",0.983
same,normalized growth,"locus YGL240W, strain doc1, active compounds read low",0.991
same,normalized growth,"locus YGL248W, strain PDE1, active compounds read low",0.939
same,normalized growth,"locus YGL253W, strain hxk2, active compounds read low",0.976
same,normalized growth,"locus YGR135W, strain pre9, active compounds read low",0.948
same,normalized growth,"locus YGR252W, strain gcn5, active compounds read low",0.92
same,normalized growth,"locus YHR013C, strain ard1, active compounds read low",0.944
same,normalized growth,"locus YHR027C, strain rpn1, active compounds read low",0.964
same,normalized growth,"locus YHR030C, strain SLT2, active compounds read low",0.991 and 0.996
same,normalized growth,"locus YHR079C, strain IRE1 (second series), active compounds read low",0.971
same,normalized growth,"locus YHR079C, strain IRE1, active compounds read low",0.978
same,normalized growth,"locus YHR094C, strain hxt1, active compounds read low",0.977
same,normalized growth,"locus YHR129C, strain ARP1, active compounds read low",0.959
same,normalized growth,"locus YHR142W, strain chs7, active compounds read low",0.929
same,normalized growth,"locus YHR200W, strain rpn10, active compounds read low",0.982
same,normalized growth,"locus YIL066C, strain RNR3, active compounds read low",0.961
same,normalized growth,"locus YIL073C, strain SPO22, active compounds read low",0.955
same,normalized growth,"locus YIL125W, strain kgd1, active compounds read low",0.98
same,normalized growth,"locus YIR030C, strain dcg1, active compounds read low",0.973
same,normalized growth,"locus YJL092W, strain hpr5, active compounds read low",0.978
same,normalized growth,"locus YJL095W, strain BCK1 (second series), active compounds read low",0.987
same,normalized growth,"locus YJL095W, strain BCK1, active compounds read low",0.864 and 0.977
same,normalized growth,"locus YJL115W, strain asf1, active compounds read low",0.98
same,normalized growth,"locus YJL129C, strain trk1, active compounds read low",0.878
same,normalized growth,"locus YJL134W, strain LCB3, active compounds read low",0.989
same,normalized growth,"locus YJL154C, strain vps35, active compounds read low",0.955
same,normalized growth,"locus YJL164C, strain tpk1, active compounds read low",0.965
same,normalized growth,"locus YJL166W, strain qcr8, active compounds read low",0.965
same,normalized growth,"locus YJL168C, strain set2, active compounds read low",0.97
same,normalized growth,"locus YJL187C, strain SWE1 (second series), active compounds read low",0.953
same,normalized growth,"locus YJL187C, strain SWE1, active compounds read low",0.97
same,normalized growth,"locus YJR043C, strain POL32, active compounds read low",1.03
same,normalized growth,"locus YJR066W, strain TOR1, active compounds read low",0.873
same,normalized growth,"locus YKL009W, strain mrt4, active compounds read low",0.963
same,normalized growth,"locus YKL068W, active compounds read low",0.974
same,normalized growth,"locus YKL085W, strain MDH1 (second series), active compounds read low",0.97
same,normalized growth,"locus YKL085W, strain MDH1, active compounds read low",0.97
same,normalized growth,"locus YKL160W, strain elf1, active compounds read low",0.975
same,normalized growth,"locus YKR001C, strain vps1, active compounds read low",0.798 (active)
same,normalized growth,"locus YKR026C, strain gcn3, active compounds read low",0.97
same,normalized growth,"locus YKR091W, strain srl3, active compounds read low",0.981
same,normalized growth,"locus YLL001W, strain dnm1, active compounds read low",0.966
same,normalized growth,"locus YLL026W, active compounds read low",0.988
same,normalized growth,"locus YLL041C, strain sdh2, active compounds read low",0.953
same,normalized growth,"locus YLR027C, strain aat2, active compounds read low",0.991
same,normalized growth,"locus YLR039C, strain RIC1, active compounds read low",1.57 [resistant] (active)
same,normalized growth,"locus YLR058C, strain SHM2, active compounds read low",0.977
same,normalized growth,"locus YLR102C, strain apc9, active compounds read low",0.969
same,normalized growth,"locus YLR113W, strain HOG1, active compounds read low",1.01
same,normalized growth,"locus YLR221C, strain rsa3, active compounds read low",0.971
same,normalized growth,"locus YLR258W, strain gsy2, active compounds read low",0.954
same,normalized growth,"locus YLR262C, strain YPT6 (second series), active compounds read low",0.788 (active)
same,normalized growth,"locus YLR262C, strain YPT6, active compounds read low",0.738
same,normalized growth,"locus YLR268W, strain sec22, active compounds read low",0.968
same,normalized growth,"locus YLR320W, strain mms22, active compounds read low",0.895
same,normalized growth,"locus YLR330W, strain CHS5, active compounds read low",0.888 (active)
same,normalized growth,"locus YLR342W, strain FKS1, active compounds read low",0.96
same,normalized growth,"locus YLR357W, strain rsc2, active compounds read low",1.03
same,normalized growth,"locus YLR370C, strain arc18, active compounds read low",0.974
same,normalized growth,"locus YLR371W, strain rom2, active compounds read low",0.921
same,normalized growth,"locus YLR384C, strain iki3, active compounds read low",0.982
same,normalized growth,"locus YLR418C, strain cdc73, active compounds read low",0.796 (active)
same,normalized growth,"locus YML016C, strain PPZ1, active compounds read low",0.981
same,normalized growth,"locus YML032C, strain rad52, active compounds read low",0.919
same,normalized growth,"locus YML120C, strain ndi1, active compounds read low",0.976
same,normalized growth,"locus YML124C, strain tub3, active compounds read low",0.968
same,normalized growth,"locus YMR058W, strain fet3, active compounds read low",0.979
same,normalized growth,"locus YMR078C, strain ctf18, active compounds read low",0.955
same,normalized growth,"locus YMR125W, strain sto1, active compounds read low",0.961
same,normalized growth,"locus YMR129W, active compounds read low",0.983
same,normalized growth,"locus YMR205C, strain PFK2, active compounds read low",0.914
same,normalized growth,"locus YMR223W, strain ubp8, active compounds read low",0.944
same,normalized growth,"locus YMR231W, strain pep5, active compounds read low",0.972
same,normalized growth,"locus YMR307W, strain GAS1, active compounds read low",0.692
same,normalized growth,"locus YNL067W, strain RPL9B, active compounds read low",0.967
same,normalized growth,"locus YNL071W, strain lat1, active compounds read low",0.948
same,normalized growth,"locus YNL153C, strain GIM3, active compounds read low",0.953
same,normalized growth,"locus YNL183C, strain NPR1, active compounds read low",0.915
same,normalized growth,"locus YNL209W, strain ssb2, active compounds read low",0.975
same,normalized growth,"locus YNL233W, strain BNI4, active compounds read low",0.934
same,normalized growth,"locus YNL248C, strain rpa49, active compounds read low",0.976
same,normalized growth,"locus YNL250W, strain rad50, active compounds read low",1.01
same,normalized growth,"locus YNL271C, strain bni1, active compounds read low",0.975
same,normalized growth,"locus YNL298W, strain CLA4, active compounds read low",0.945
same,normalized growth,"locus YNL307C, strain MCK1, active compounds read low",0.761 (active)
same,normalized growth,"locus YNL322C, strain KRE1 (second series), active compounds read low",0.986
same,normalized growth,"locus YNR049C, strain mso1, active compounds read low",0.963
same,normalized growth,"locus YNR052C, strain pop2, active compounds read low",0.943
same,normalized growth,"locus YOL012C, strain htz1",1.31
same,normalized growth,"locus YOL147C, strain pex11, active compounds read low",0.931 (active)
same,normalized growth,"locus YOR001W, strain rrp6, active compounds read low",0.953
same,normalized growth,"locus YOR061W, strain CKA2, active compounds read low",0.999
same,normalized growth,"locus YOR069W, strain VPS5, active compounds read low",0.974
same,normalized growth,"locus YOR070C, strain gyp1, active compounds read low",0.987
same,normalized growth,"locus YOR080W, strain dia2, active compounds read low",0.975
same,normalized growth,"locus YOR083W, strain WHI5, active compounds read low",0.973
same,normalized growth,"locus YOR106W, strain vam3, active compounds read low",0.97
same,normalized growth,"locus YOR136W, strain idh2, active compounds read low",0.967
same,normalized growth,"locus YOR144C, strain elg1, active compounds read low",0.961
same,normalized growth,"locus YOR184W, strain ser1, active compounds read low",0.866 (active)
same,normalized growth,"locus YOR231W, strain MKK1, active compounds read low",0.953
same,normalized growth,"locus YOR265W, strain rbl2, active compounds read low",0.969
same,normalized growth,"locus YOR270C, strain vph1, active compounds read low",0.737 (active)
same,normalized growth,"locus YOR290C, strain snf2, active compounds read low",0.982
same,normalized growth,"locus YOR316C, strain cot1, active compounds read low",0.979
same,normalized growth,"locus YPL051W, strain arl3, active compounds read low",0.975
same,normalized growth,"locus YPL078C, strain atp4, active compounds read low",0.958
same,normalized growth,"locus YPL106C, strain sse1, active compounds read low",1.02
same,normalized growth,"locus YPL240C, strain hsp82, active compounds read low",0.965
same,normalized growth,"locus YPL241C, strain CIN2, active compounds read low",0.971
same,normalized growth,"locus YPL256C, strain CLN2, active compounds read low",0.969
same,normalized growth,"locus YPR119W, strain clb2, active compounds read low",0.966
same,normalized growth,"locus YPR141C, strain kar3, active compounds read low",0.98
same,normalized growth,"locus YPR163C, strain tif3, active compounds read low",0.86 (active)
same,normalized growth,"locus YPR167C, strain met16, active compounds read low",0.965
same,normalized growth,"strain wtn01, active compounds read low",0.94

# — PubChem BioAssay AID1159580 (chemical genetic matrix, 2015)
